{
  "source": "PubChem BioAssay (NCI)",
  "note": "This is part of a sample that, as a whole, favours compounds with a hit. Of some 83,000 tested, about 20% had one in any assay.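 Cells were grown in 96-well plates and exposed to the test compound at a single concentration for 48 hours; results are reported as percent growth, with values below 10 considered active.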 Active and inactive are the calls of the source.",
  "data": [
    {"test_system": "786-0 renal", "experiment": "NCI-60 one-dose screen, 48 h (100 = growth as untreated, 0 = no growth, -100 = all killed)", "conditions": "10 µM", "values": [
      {"smiles": "Clc1ccc(Nc2ccnc(NCCCNc3ccnc4cc(Cl)ccc34)n2)cc1", "growth": "-98.9% (active)"},
      {"smiles": "Oc1[nH]c2cc(Cl)ccc2c1/C=c1/ccc2c(c1)N=C(c1cc(F)cc(F)c1)N=2", "growth": "36.7% (inactive)"},
      {"smiles": "CSc1nn(-c2ccccc2)c2ncnc(Oc3ccccc3)c12", "growth": "92.9% (inactive)"},
      {"smiles": "Cc1cc2c(C)c3cc(C)c(N)cc3nc2cc1N", "growth": "28% (inactive)"},
      {"smiles": "CCOC(=O)C1(CC(C)C)CCOC1=O", "note": "(centres undefined)", "growth": "107% (inactive)"},
      {"smiles": "COc1ccc(Nc2cc(C)nc(NCCCNc3ccnc4cc(Cl)ccc34)n2)cc1", "growth": "-97.7% (active)"},
      {"smiles": "CCCCCCCCCCCCCCCC(=O)OC1[C@@H](OC(=O)CCCCCCCCCCCCCCC)[C@@H](C(=O)N[C@@H](CCCCN)C(=O)OC)O[C@H]1n1cnc2c(=O)[nH]c(NC(=O)C(C)C)nc21", "note": "(some centres undefined)", "growth": "98.1% (inactive)"},
      {"smiles": "COc1cc(Nc2ccnc(NCCNc3ccnc4cc(Cl)ccc34)n2)cc(OC)c1", "growth": "35.4% (inactive)"},
      {"smiles": "Cc1cc(Nc2ccc(Cl)cc2)nc(NCCCNc2ccnc3cc(Cl)ccc23)n1", "growth": "-98.7% (active)"},
      {"smiles": "COc1cc2cc3c(nc2cc1OC)CCN3Cc1ccc(NC(=O)Nc2cc(C(F)(F)F)cc(C(F)(F)F)c2)cc1", "growth": "81.4% (inactive)"},
      {"smiles": "CC(C)=CCc1cc(O)cc2c1OC(C=C(C)C)C1=C2C(=O)C2=C(NCCS2(=O)=O)C1=O", "note": "(centres undefined)", "growth": "22.9% (inactive)"},
      {"smiles": "CC(C)=CCc1cc(O)cc2c1OC(C=C(C)C)C1=C2C(=O)C2=C(C1=O)S(=O)(=O)CCN2", "note": "(centres undefined)", "growth": "80% (inactive)"},
      {"smiles": "COc1ccc(Nc2ccnc(NCCNc3ccnc4cc(Cl)ccc34)n2)cc1", "growth": "59.4% (inactive)"},
      {"smiles": "Cc1cc(Cl)nc(N(CCCNc2ccnc3cc(Cl)ccc23)Cc2cccs2)n1", "growth": "17.4% (inactive)"},
      {"smiles": "COc1cc(Cl)cc(-c2nn(-c3cccc(NC(=O)Nc4cc(C(F)(F)F)cc(C(F)(F)F)c4)c3)cc2-c2ccncc2)c1", "growth": "-26.9% (active)"},
      {"smiles": "CN(C)CCNC(=O)c1cccn2c(=O)c3cc4ccccc4cc3nc12", "growth": "-31.3% (active)"},
      {"smiles": "CC12O[C@H](C[C@@H](O)[C@H]1O)n1c3ccccc3c3c4c(c5c6ccccc6n2c5c31)C(=O)N(CCCN)C4=O", "growth": "53.9% (inactive)"},
      {"smiles": "CCCCCCCC(C)NCCO", "note": "(centres undefined)", "growth": "94.7% (inactive)"},
      {"smiles": "Cc1cc(N(CCCNc2ccnc3cc(Cl)ccc23)Cc2ccc3c(c2)OCO3)nc(N2CCOCC2)n1", "growth": "-20.4% (active)"},
      {"smiles": "COc1cc(-c2nnc(-c3c(-c4ccc(F)cc4)nc4ccccn34)o2)cc(OC)c1OC", "growth": "64.7% (inactive)"},
      {"smiles": "COc1ccc2c(c1)/C(=C\\c1c[nH]c3ccc(OC)cc13)C(=O)N2", "growth": "70.9% (inactive)"},
      {"smiles": "NC(=O)CC1(c2ccccc2)CCCCC1", "growth": "97.1% (inactive)"},
      {"smiles": "COc1ccc(-c2nc3sccn3c2-c2nc3c([nH]2)C(=O)c2ccccc2C3=O)cc1", "growth": "89.4% (inactive)"},
      {"smiles": "Fc1ccc(-c2nnc(-c3c(-c4ccc(F)cc4)nc4ccccn34)o2)cc1", "growth": "88.2% (inactive)"},
      {"smiles": "CCN1CCCC1CNC(=O)c1ncc(-c2ccc(C(F)(F)F)cc2)c(NC2CCCCCC2)n1", "note": "(centres undefined)", "growth": "84.5% (inactive)"},
      {"smiles": "Cc1ccc(Nc2cc(C)nc(NCCCNc3ccnc4cc(Cl)ccc34)n2)cc1", "growth": "-100% (active)"},
      {"smiles": "Cn1c([N+](=O)[O-])cnc1/C=C1\\Oc2ccccc2C1=O", "growth": "-10.9% (active)"},
      {"smiles": "CC12O[C@H](C[C@@H](OC(=O)c3ccccc3)[C@H]1O)n1c3ccccc3c3c4c(c5c6ccccc6n2c5c31)C(=O)NC4=O", "growth": "78.7% (inactive)"},
      {"smiles": "COc1ccc(-c2nc3ncccn3c2-c2nnc(-c3ccc(F)cc3)o2)cc1", "growth": "101% (inactive)"},
      {"smiles": "Nc1ccc2c(c1)C1(CCC2)NC(=O)NC1=O", "note": "(centres undefined)", "growth": "100% (inactive)"},
      {"smiles": "COc1cc(OC)cc(-c2cncn2-c2ccc(-c3nc4cc(OC)cc(OC)c4s3)cc2)c1", "growth": "66% (inactive)"},
      {"smiles": "Clc1ccc2c(NCCCNc3nccc(Nc4ccc(Br)cc4)n3)ccnc2c1", "growth": "-98.9% (active)"},
      {"smiles": "O=C(Nc1cccc(Br)c1)c1cc(=O)[nH]c2ccccc12", "growth": "103% (inactive)"},
      {"smiles": "COc1cc(Nc2ccnc(NCCCNc3ccnc4cc(Cl)ccc34)n2)cc(OC)c1", "growth": "-90.9% (active)"},
      {"smiles": "CN1CCC(CNc2cc(C3(C(=O)Nc4cc(C(=O)Nc5ccc(Cl)c(C(F)(F)F)c5)ccc4F)CC3)ncn2)CC1", "growth": "-38.4% (active)"},
      {"smiles": "N#Cc1c(C#N)c(SSc2c(C#N)c(C#N)c(N)n2-c2ccccc2)n(-c2ccccc2)c1N", "growth": "101% (inactive)"},
      {"smiles": "Clc1ccc(Nc2ccnc(NCCNc3ccnc4cc(Cl)ccc34)n2)cc1", "growth": "-62% (active)"},
      {"smiles": "Cc1cc(N(CCCNc2ccnc3cc(Cl)ccc23)Cc2ccc3c(c2)OCO3)nc(N2CCCCC2)n1", "growth": "-91.5% (active)"},
      {"smiles": "CCCCN(CCCC)c1cc(C(=O)CCCCCN)c2ccccc2n1", "growth": "38.8% (inactive)"}
    ]}
  ]
}
